# Key:
# Experiment in all cases: PBM binding z-score (relative to random genomic background probes); higher = stronger binding; sequences stand for … in GC…GCGATTGACAGCGTAGAATGAAGG
# [1] = test system: FXR:RXRa (NR concentration 270 nM, RXRa partner concentration 90 nM)
# In short: (§1)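 Custom Agilent 4×180K protein-binding microarrays carried double-stranded probes. Their 34-nt variable regions held direct-repeat seeds, single-nucleotide variants, half-site ablations and random human genomic background sequences. Arrays were incubated 1 h with ligand-free nuclear receptor dimers in PBS pH 7.4, 2% milk, 0.02% Triton X-100, 1 mM DTT, 0.2 mg/mL BSA and 0.4 mg/ml salmon testes DNA. Antibodies against each partner (one per run) detected binding, and scanned fluorescence was regression-normalized. Binding z-scores use random background probes as reference.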
# [2] = test system: LXRa:RXRa (NR concentration 270 nM, RXRa partner concentration 90 nM)
# In short: as §1
# [3] = test system: LXRa homodimer (NR concentration 270 nM)
# In short: as §1
# [4] = test system: LXRb:RXRa (NR concentration 270 nM, RXRa partner concentration 90 nM)
# In short: as §1
# [5] = test system: LXRb homodimer (NR concentration 270 nM)
# In short: as §1
# [6] = test system: PPARa:RXRa (NR concentration 270 nM, RXRa partner concentration 90 nM)
# In short: as §1
# [7] = test system: PPARg:RXRa (NR concentration 180 nM, RXRa partner concentration 90 nM)
# In short: as §1
# [8] = test system: PPARg:RXRa 270nM:90nM, anti-RXR (NR concentration 270 nM, RXRa partner concentration 90 nM)
# In short: as §1
# [9] = test system: PPARg:RXRa 30nM:10nM, anti-RXR (NR concentration 30 nM, RXRa partner concentration 10 nM)
# In short: as §1
# [10] = test system: PPARg:RXRa 90nM:30nM, anti-RXR (NR concentration 90 nM, RXRa partner concentration 30 nM)
# In short: as §1
Sequence,PBM binding z-score [1],PBM binding z-score [2],PBM binding z-score [3],PBM binding z-score [4],PBM binding z-score [5],PBM binding z-score [6],PBM binding z-score [7],PBM binding z-score [8],PBM binding z-score [9],PBM binding z-score [10]
CATCCAAGGTCATAGGAGGTCAGTGAAGACAGAT,7.76,7.88,6.67,6.38,1.99,6.12,6.25,6.07,3.14,4.93
ACTTACGGGTCAATGAGGTTATAGCACGCGTATA,5.51,4.96,0.962,4.08,1.04,5.25,4.45,4.61,2.44,3.5
TCTTGTAGATCAAAGGTTTAGAAAGCCGAAGCCT,0.668,0.408,-0.116,0.454,-0.505,1.63,3.22,5.08,4.18,5.48
AATACAGGGTCACTAGGCCAGAGTTGGTACGAAT,6.05,4.87,0.807,3.75,0.616,5.99,8.38,6.63,3.71,5.85
ATCTCTAGGTAAGACTCAGTTCAGAGAAGAACGC,0.455,0.578,0.401,-0.0123,0.78,-0.0205,0.366,0.339,0.28,0.268
TCTTGTAGATCAGCAGGAGGTTAAGAAAGATCGA,-0.201,0.985,-0.411,0.538,-0.736,1.03,-0.21,1.36,2.16,1.74
TCTTGTAGATCAAAGGTGAAGAAAGCCGAAGCCT,0.848,1.05,-0.533,0.994,-0.372,4.04,7.41,7.96,7.36,9.05
TCTCGGAGGACACGAAATGTCAGAGCTCGACATC,0.755,0.358,-0.2,0.313,-0.55,0.168,0.208,1.09,2.37,1.62
CCTAGTAGTTGACCATAAGGGCAACCGAAGCTCG,0.577,0.379,0.118,0.228,0.0472,0.369,0.269,0.285,-0.556,0.0396
CAAACTAGGTCAAAGGGCAAAGTCGAGCCAACCA,6.12,5.04,1.25,4.01,0.969,6.94,12.9,10.6,11,11.7
TCTGCTAGGTCAACGATGGTCAGGTAATCTGCTA,3.43,2.96,0.163,1.53,-0.249,3.19,2.74,3.06,2.01,2.65
ATACCAAGGTGATCGTGAGGCCGTTGATACTAAC,0.369,0.246,-0.0793,0.0516,-0.198,0.139,0.361,0.165,0.0132,0.0891
GTACCAAGGTAAATAGGTCGTTGATGAGTAGGCG,0.0892,0.228,-0.0943,0.151,-0.264,1.73,1.37,1.34,0.667,0.78
ACAGACAGGTGAGTGAAGGTAACCCAGCTGGACG,0.353,-0.0379,-0.585,-0.271,-0.844,0.275,0.708,0.399,-0.129,0.213
TCTTGTAGATCAGCAGGTTAAGAGAGCTGGCCAA,-0.327,-0.11,-0.629,0.359,-0.638,0.689,-0.415,1.35,2.45,1.77
TCATATACGTAAAAGGTGAAAGTCGGTGTGGTAA,1.58,1.77,0.215,1.7,0.467,2.81,1.68,3.88,4.6,4.19
ATCGAAAGGTCGACGAGGTTAGTATACACCGTTT,4.41,3.75,0.309,3.11,0.782,4.33,2.6,3.04,0.863,2.24
TCGAGTAGGTTAGTCGGGGTATTCAGCCAACATA,0.000404,-0.0351,-0.315,0.411,-0.451,0.421,-0.245,0.44,1.24,0.688
GGAACGATGGCAAGTTGATAGCAGAGTTTGATGG,-0.624,-0.756,-0.63,-0.971,-1.01,-0.654,0.339,-0.873,-0.448,-0.709

Sequence,PBM binding z-score [1],PBM binding z-score [2],PBM binding z-score [3],PBM binding z-score [4],PBM binding z-score [5],PBM binding z-score [6],PBM binding z-score [7],PBM binding z-score [8],PBM binding z-score [9],PBM binding z-score [10]
TAGCCTAGGTCATGGGCCAGTATACCACGCGAAC,4.32,3.28,0.195,2.24,-0.333,4.04,3.78,3.66,0.829,2.59
CTCGAAAGGTCGGTTGAGGCGAGTATACGGATAA,1.49,1.17,-0.238,0.925,-0.22,2.11,0.256,0.752,-0.191,0.269
GCTGCTAGGACAACTGATGGTCAGCTAAAGCTCG,-0.547,-0.859,-0.672,-1.14,-1.05,-1.94,-0.0624,-0.895,-0.952,-1.12
ATATGTAGGGTAGCTGGGGTCATTCAGACTAGGC,3.69,4.07,2.16,4.42,1.68,5.28,5.01,4.85,2.14,3.95
GCATATAGGTAATACAAGGTGAAACTCCGATTGT,1.27,2.79,0.554,0.988,-0.38,1.83,1.5,1.04,0.514,0.842
ACTTACGTGTCAACGAGGTTATAGCACGCGTATA,0.812,1.03,0.113,1.02,0.0422,1.84,0.927,0.653,0.374,0.627
GCGACTGGGGCAAAGAAGGTTACCATAAGGTTGG,1.24,0.788,-0.0747,1.06,-0.824,1.72,1.56,2.22,0.513,1.66
ATCTCTAGGTGAAGTTCAGTGAAAGATCGATAGA,0.465,0.465,0.0389,0.0201,0.118,1.88,1.57,1.74,0.453,1.35
CCTACTGGGCCATTCACAGGTCATTGATCATATG,0.864,2.27,4.05,2.21,-0.0927,2.62,1.27,2.04,0.468,1.3
TGTACAGGGTCAAAGGCCAGAGTACGAATGTCGA,7.25,4.91,-0.0298,4.39,0.326,6.34,8.21,7.42,5.22,7.52
ATATGTAGGTTAAGGGTCAATCAGGTTGGTTCGC,4.97,4.62,1.8,4.47,1.35,6.65,11.6,9.7,10.1,10.8
GCTCGGAGAACAAGGTCAGAGCTTTGTCCGTAGA,1.25,1.41,-0.275,1.11,-1.02,2.37,0.176,0.774,-0.425,0.29
AGTCAAAGTTCATCTAGGTTACGTAAGATATGCT,6.68,6.16,6.06,3.95,2.11,4.96,6.9,6.6,4.02,5.95
TCATATAGGTAATACAGGTGATAGTCGGCATCTA,0.719,1,0.507,0.789,0.315,1.36,1.6,2.3,3.98,3.1
CAAACTAGGTCACGAAAGGTCACAGTCGAATGAC,6.73,7.6,5.88,6.82,1.64,6.62,10.1,8.34,6.6,8.57
GCGACTGGGGCAAAGCAGGTTGCCATAAGGTTGG,-0.377,-0.798,-0.715,-0.849,-1.26,0.461,0.599,1.15,-0.358,0.243
TGAATGAGGTTGTAAGATCAGGGAACGTTGCAAA,-0.0998,-0.208,-0.429,-0.35,0.0245,0.282,-0.0383,0.349,0.261,0.21
TTACCAAGGTGAGCTGAGGTCGTAGATCCAACTC,2.54,0.614,-0.687,0.401,-1.29,1.78,0.268,0.85,-0.191,0.588
TCTTGTAGATCAAGAGGAGGTTAAGAAAGATCGA,0.338,0.95,-0.0702,0.725,-0.517,1.22,-0.0325,1.24,2.38,1.6

# — the supplement of paper PMC6555819
